The source made the active and inactive calls. Calls follow the shape of the dose curve; as a rule, active = well fitted curve in the direction sought with a large enough effect (not every such curve was filed as active); inconclusive = small, poorly fitted or top-dose-only effect, or effect the other way, or another doubt; inactive = no such curve, though single readings can be large or run the other way.

The text below walks through data of PubChem BioAssay (NCATS).

The target of the test is Pyruvate kinase PKM (Homo sapiens) (UniProt P14618). The experiment in a line: qHTS Assay for Activators of Human Muscle Pyruvate Kinase (AID 954). Conditions: purified human muscle pyruvate kinase, luciferase-coupled luminescence, 1 h; series mostly up to 57.5 µM. As for the experimental part: NIH Molecular Libraries Screening Centers Network [MLSCN]
Sequence of Pyruvate kinase PKM (Homo sapiens) (P14618 whole entry, looked up): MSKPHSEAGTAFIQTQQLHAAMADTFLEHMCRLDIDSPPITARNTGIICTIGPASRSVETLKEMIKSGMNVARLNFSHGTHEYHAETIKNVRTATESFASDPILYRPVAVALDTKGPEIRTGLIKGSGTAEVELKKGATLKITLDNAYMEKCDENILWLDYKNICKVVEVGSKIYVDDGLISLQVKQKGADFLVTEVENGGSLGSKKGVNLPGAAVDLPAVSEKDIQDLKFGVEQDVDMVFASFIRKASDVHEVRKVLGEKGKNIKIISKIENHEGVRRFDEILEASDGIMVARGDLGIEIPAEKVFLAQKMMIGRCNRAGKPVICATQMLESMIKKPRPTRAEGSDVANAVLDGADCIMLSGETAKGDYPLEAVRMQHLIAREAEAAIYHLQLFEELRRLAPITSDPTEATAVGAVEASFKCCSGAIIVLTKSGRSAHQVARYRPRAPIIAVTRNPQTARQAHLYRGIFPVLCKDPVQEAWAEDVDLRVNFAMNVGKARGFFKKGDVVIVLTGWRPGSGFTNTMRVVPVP
NIH Chemical Genomics Center [NCGC]
Wael M. Rabeh, Lyudmila Nedyalkova and Hee-Wan Park [Structural Genomics Consortium, 100 College St. Toronto, Ontario, Canada]
Human pyruvate kinase muscle 2 enzyme was supplied as a highly purified (>95% pure) preparation by the Structural Genomics Consortium in Toronto (Ontario, Canada) and was assayed for its ability to generate ATP from ADP using phosphoenolpyruvate (PEP) as a substrate. ATP generation was detected in a coupled reaction by luciferase-mediated luminescence, an ATP-dependent process. Pyruvate kinase substrates, PEP and ADP, were present in the assay at Km and approximately […]-fold below Km respectively. The enzyme was assayed at an intermediate level of activity to screen for inhibitors and activators.
NCGC Assay Protocol Summary:
Three uL of substrate mix (final concentration, 50 mM imidazole pH 7.2, 50 mM KCl, 7 mM MgCl2, 0.5 mM PEP, 0.1 mM ADP, 0.01% Tween 20, 0.05% BSA) was dispensed into 1536 well plates. 23 nL of compound were delivered by a pin tool and 1 uL of enzyme mix (final concentration, 0.1 nM pyruvate kinase, 50 mM imidazole pH 7.2, 0.05% BSA) was added. Plates were incubated at room temperature for 1 hour. Two uL of detection and kinase stop mix (PKLight, Cambrex) was added, the plates centrifuged, and luminescence read by a ViewLux (Perkin Elmer) at 5 second exposure/plate. Data were normalized to the uninhibited and AC100 inhibition (no enzyme or 110 uM N-methyl-2,3-diphenyl-1,2,4-thiadiazol-5-imine; CID: 682802; LOPAC-S-4063). To monitor activation, 0.3 nM pyruvate kinase was included in one control column.
For orientation: Quantitative high-throughput screening tests each substance at several concentrations.
Turning to `FC(F)(F)c1ccccc1-n1ccnc1`, the outcome was inactive.

Consider `CCN(CC)CCNC(=O)c1cc(S(C)(=O)=O)ccc1OC`, for which the compound was called inactive.

As to `NC(=O)N1c2ccccc2C=Cc2ccccc21`, the compound was called inactive.

As to `Cc1nc2sccn2c(=O)c1CCN1CCC(=C(c2ccc(F)cc2)c2ccc(F)cc2)CC1`, the compound was classed as inactive.

For `COc1cc(Cc2cnc(N)nc2N)cc(OC)c1OC`, the call was inactive.

On to `COc1cc(C(=O)OCCCN2CCCN(CCCOC(=O)c3cc(OC)c(OC)c(OC)c3)CC2)cc(OC)c1OC`, for which the compound was called inactive.

As to `CCCCNc1ccc(C(=O)OCCN(C)C)cc1`, the outcome was inactive.

For `CN(C)C(=O)Oc1ccc[n+](C)c1`, the outcome was inactive.

For the compound `N[C@@H](COP(=O)(O)O)C(=O)O`, the result was inactive.

With `CN1CCN(CC(=O)N2c3ccccc3C(=O)Nc3cccnc32)CC1`, the outcome was inactive.

`CCc1cccc(N(C)C(N)=Nc2cccc3ccccc23)c1`: the compound was classed as inactive.

Consider `O=C(O)CN(CCN(CC(=O)O)CC(=O)O)CCN(CC(=O)O)CC(=O)O`, for which the result was inactive.

Turning to `Nc1nc(N)c2nc(-c3ccccc3)c(N)nc2n1`, the result was inactive.

Take `C[C@]12CCC(=O)C=C1CC[C@@H]1[C@@H]2C(=O)C[C@@]2(C)[C@H]1CC[C@]2(O)C(=O)CO`: the result was inactive.

Take `c1cc(CN2CCCCC2)cc(OCCCNc2nc3ccccc3s2)c1`: the call was inactive.

As to `CCCCNC(=O)NS(=O)(=O)c1ccc(C)cc1`, the outcome was inactive.

For `COC(=O)[C@H]1[C@H]2C[C@@H]3c4[nH]c5cc(OC)ccc5c4CCN3C[C@H]2C[C@@H](OC(=O)c2cc(OC)c(OC)c(OC)c2)[C@@H]1OC`, the result was inactive.

With `CCN(CC)CC(=O)Nc1c(C)cccc1C`, the compound was called inactive.

In the case of `CN(C)C(=O)Oc1cccc([N+](C)(C)C)c1`, the compound was classed as inactive.

Take `C(=C\c1ccccc1)/CN1CCN(C(c2ccccc2)c2ccccc2)CC1`: the result was inactive.

Turning to `CN(C)CCN(Cc1cccs1)c1ccccn1`, the call was inactive.

As to `Cc1ccc(=O)n(-c2ccccc2)c1`, the result was inactive.

With `Cc1nc2ccccn2c(=O)c1CCN1CCC(C(=O)c2ccc(F)cc2)CC1`, the compound was called inactive.

For `Cc1ccc(S(=O)(=O)NC(=O)NN2CCCCCC2)cc1`, the call was inactive.

Consider `CCNC(=O)N1CCN(CCCC(c2ccc(F)cc2)c2ccc(F)cc2)CC1`, for which the outcome was inactive.

Consider `C[N+](C)(C)CCOC(N)=O`, for which the result was inactive.

On to `CCN(CC)CCOCCOC(=O)C1(c2ccccc2)CCCC1`, for which the compound was classed as inactive.

With `Cc1scc2c1N(C(=O)CN1CCN(C)CC1)c1ccccc1NC2=O`, the compound was called inactive.

As to `OCCN1CCN(CCCN2c3ccccc3C=Cc3ccccc32)CC1`, the compound was classed as inactive.

In the case of `CN(C)CCOC(=O)COc1ccc(Cl)cc1`, the outcome was inactive.

In the case of `O=C(O)CCCCCCCC(=O)O`, the compound was called inactive.

`CC[N+](C)(C)c1cccc(O)c1`: the compound was called inactive.

`Cc1ccc(Cl)c(Nc2ccccc2C(=O)O)c1Cl`: the call was inactive.

On to `O=c1[nH]c(=O)n([C@H]2C[C@H](O)[C@@H](CO)O2)cc1Br`, for which the compound was classed as inactive.

With `CC(=O)Oc1cc(C(C)C)c(OCCN(C)C)cc1C`, the compound was classed as inactive.

With `O=C1CC2(CCCC2)CC(=O)N1CCCCN1CCN(c2ncccn2)CC1`, the compound was called inactive.

In the case of `C[N+](C)(C)CCOC(=O)CCC(=O)OCC[N+](C)(C)C`, the compound was called inactive.

As to `Cc1nc2c([nH]1)c(=O)n(C)c(=O)n2Cc1ccco1`, the outcome was inactive.

For the compound `CN(C(=O)CCCOc1ccc2[nH]c(=O)ccc2c1)C1CCCCC1`, the compound was called inactive.

`O=C(CCNNC(=O)c1ccncc1)NCc1ccccc1`: the compound was classed as inactive.
